Screens: PubChem, National Center for Advancing Translational Sciences (NCATS)
Compounds with a hit are over-represented: about 19% of the library has one in this group of screens.
DT40 TDP1 CPT – DT40-hTDP1 cell growth loss with CPT | chicken DT40 Tdp1-/-;hTDP1 cells + 20 nM CPT, ATP luminescence, 48 h | Potency, µM (series often up to 46.2 µM), hits mostly inhibitors | actives 12% (n = 420,000) | AID 686979; further: nearly all actives have a fitted effect of over 55% in size
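Chicken DT40 Tdp1-/- cells complemented with human TDP1, 400 cells/well, exposed to compounds plus 20 nM camptothecin for at least 48 h at 37 C; viability read as ATP content by CellTiter-Glo luminescence.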
HT1080NT lethal – kills 2HG-producing HT-1080-NT fibrosarcoma cells; HT-1080-NT fibrosarcoma viability, CellTiter-Glo ATP luminescence, 48 h; Potency, µM (doses to about 46.1 µM), usual class: cytotoxic; actives 1.6% (n = 360,000);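 further: NT is the 2HG producing partner of a matched IDH1 knockdown line; nearly all actives have a fitted effect of over 55% in size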
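Viability by CellTiter-Glo luminescence after 48 h compound exposure at 37C of HT-1080-NT cells (750/well, RPMI, 5% FBS). % activity scaled between DMSO wells and medium-only wells, then curve-fitted and categorized by curve class.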
TDP1 cell noCPT – qHTS for Inhibitors of human tyrosyl-DNA phosphodiesterase 1 (TDP1): qHTS in cells in absence of CPT. DT40 Tdp1-/- hTDP1 cells, no CPT, ATP luminescence, 48 h. actives 15% (n = 420,000). Potency, µM (series often up to 46.2 µM), usual class: inhibitors. AID 686978, 2013; further: nearly all actives have a fitted effect of over 55% in size
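Cells were dispensed at 400 per well, compounds added by pin tool, plates incubated ≥48 hr at 37 °C, then CellTiter-Glo added for 30 min at room temperature before luminescence reading. Line: DT40 Tdp1-/- complemented with hTDP1; camptothecin omitted.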
IL1B secr inh – inhibitors of inflammasome signaling (IL-1 beta secretion). THP-1 LPS/ATP IL-1B secretion, AlphaLISA, 16 h; active compounds read low. activity change, % at 57.5 µM. actives 4.7% (n = 360,000); in the data active means activity change below about -50%; inconclusive means mostly about -30% to -49%
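Secreted IL-1B measured by AlphaLISA bead assay after 16 h compound exposure of THP-1 cells; compounds (final up to 57.5 uM) added 1 h before LPS (250 ng/mL) and ATP (1.25 mM) stimulation; lower signal means less secretion.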
HT1080 IDH1KD tx – kills HT-1080 cells with IDH1 knockdown | HT-1080 IDH1 knockdown viability, ATP luminescence, 48 h | Potency, µM (doses to about 46.1 µM), usual class: cytotoxic | actives 2% (n = 360,000)
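Viability of IDH1-knockdown HT-1080 fibrosarcoma cells was assessed by CellTiter-Glo after 48 h at 37 °C with titrated compound; concentration-effect curves were classified by fit quality and response size.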
Each line names hits and unclear results; the compound was inactive in the other large screens. Unless noted, the call rests on the fitted dose curve; in most records, active means well fitted curve in the direction sought with a large enough effect; inconclusive means small, poorly fitted or top-dose-only effect, or another doubt; inactive means no such curve, though single readings can be large; an effect the other way counts as inactive or inconclusive.

CCCn1nc(NC(=O)COC)c2cc3cccc(C)c3nc21	DT40 TDP1 CPT inconclusive, TDP1 cell noCPT 16µM
CC[C@H]1OC(=O)C[C@@H](O)[C@H](C)[C@@H](O[C@@H]2O[C@H](C)[C@@H](O)[C@H](N(C)C)[C@H]2O)[C@@H](CCN2C[C@H](C)C[C@H](C)C2)C[C@@H](C)C(=O)/C=C/C(C)=C/[C@@H]1CO[C@@H]1O[C@H](C)[C@@H](O)[C@@H](OC)[C@H]1OC	none (no result: HT1080NT lethal, IL1B secr inh, HT1080 IDH1KD tx)
Cc1nnc(SCC(=O)N2CCN(c3cccc(Cl)c3)CC2)n1C1CC1	none
Cc1ccc(Cn2cc(/C=N/Nc3ccc([N+](=O)[O-])cn3)c3ccccc32)cc1	DT40 TDP1 CPT inconclusive, HT1080NT lethal inconclusive, TDP1 cell noCPT 16µM, HT1080 IDH1KD tx inconclusive
CC(C)C[C@@H](COc1ccccc1)N1CCN(CCc2ccccc2)CCC1=O	DT40 TDP1 CPT 11µM, TDP1 cell noCPT 21µM
Nc1nc(-c2ccc(F)cc2)cs1	none
CCOC(=O)C(C)Oc1c(C(=O)OC)sc2ncccc12 (centres undefined)	none
CCc1ccc(S(=O)(=O)NCc2ccc(C(=O)NCCN(Cc3ccccc3)C(C)C)cc2)cc1	DT40 TDP1 CPT 21µM, HT1080NT lethal inconclusive, TDP1 cell noCPT 13µM, HT1080 IDH1KD tx 16µM
N/C(=N\OCc1ccc([N+](=O)[O-])cc1)c1ccncc1	none
CC1(C)N=C(N)N=C(N)N1c1ccc(OCCCOc2ccccc2)c(Cl)c1	DT40 TDP1 CPT 1.8µM, HT1080NT lethal inconclusive, TDP1 cell noCPT 2.3µM, IL1B secr inh inconclusive, HT1080 IDH1KD tx 2.1µM
Cc1ccc(OCC(=O)N(Cc2ccco2)C2CCS(=O)(=O)C2)cc1C (centres undefined)	none
CCOc1cc(C(=O)Nc2ccc(-c3nc4cc(C)ccc4o3)cc2)cc(OCC)c1OCC	DT40 TDP1 CPT 11.6µM, TDP1 cell noCPT 9.2µM (no result: HT1080NT lethal, IL1B secr inh, HT1080 IDH1KD tx)
COc1ccccc1CCC(=O)Nc1nc2ccccc2[nH]1	DT40 TDP1 CPT 5.8µM, TDP1 cell noCPT 4.1µM, HT1080 IDH1KD tx inconclusive
O=C(CSc1ncn[nH]1)N1N=C2/C(=C/c3ccco3)CCCC2C1c1ccco1 (centres undefined)	DT40 TDP1 CPT inconclusive, HT1080NT lethal inconclusive, TDP1 cell noCPT inconclusive, IL1B secr inh -60, HT1080 IDH1KD tx inconclusive
Cc1cc(C(C)(C)C)cc(C)c1S(=O)(=O)N1CC(=O)Nc2ccccc21	DT40 TDP1 CPT inconclusive, IL1B secr inh -63, HT1080 IDH1KD tx inconclusive
O=S(=O)(Nc1cc(S(=O)(=O)N2CCOCC2)ccc1NCC1CCCO1)c1ccccc1F (centres undefined)	none
COc1ccccc1Nc1nc(N)nc(-c2oc3ccccc3c2C)n1	DT40 TDP1 CPT 8.2µM, TDP1 cell noCPT inconclusive
COc1ccc(C(CC(=O)c2ccccc2)CC(=O)c2ccccc2)cc1	DT40 TDP1 CPT inconclusive, TDP1 cell noCPT inconclusive
Cc1ccc(NC(=O)c2ccc(S(=O)(=O)N3CC(C)CC(C)C3)cc2)cc1S(=O)(=O)N1CCOCC1 (centres undefined)	DT40 TDP1 CPT 16µM, TDP1 cell noCPT 7.3µM
CCC(=O)N1c2ccc(S(=O)(=O)CCC(=O)N3CCN(c4ccc(F)cc4)CC3)cc2CC1C (centres undefined)	DT40 TDP1 CPT 15µM, TDP1 cell noCPT 13µM (no result: HT1080NT lethal, IL1B secr inh, HT1080 IDH1KD tx)
O=C(Nc1nc(-c2cccs2)cs1)c1cccc(S(=O)(=O)N2CCCCC2)c1	DT40 TDP1 CPT inconclusive, TDP1 cell noCPT 26µM
COc1cc(NC(=O)COC(=O)c2cnccn2)c(C)cc1[N+](=O)[O-]	none
CC1(C(=O)NCc2ccc(F)c(F)c2)Cc2c(-c3ccccc3)ccnc2O1 (centres undefined)	DT40 TDP1 CPT 10µM, HT1080NT lethal inconclusive, TDP1 cell noCPT 6.5µM, HT1080 IDH1KD tx inconclusive
CC(=O)Oc1ccc(Nc2ccccc2)cc1	DT40 TDP1 CPT 18µM, TDP1 cell noCPT inconclusive, HT1080 IDH1KD tx inconclusive
COc1ccccc1N(CC(=O)N/N=C/c1ccccc1C(=O)O)S(C)(=O)=O	none
CC(C)CNC(=O)COC(=O)c1ccc(Cl)c(S(=O)(=O)N2CCc3ccccc32)c1	none
COc1ccc(-c2noc(CN(C)Cc3ccc(C)o3)n2)cc1	none
CC(=O)Nc1c(C)nn(-c2ccccc2)c1N1CCC(C(=O)Nc2ccc(Cl)cc2C)CC1	none (no result: HT1080NT lethal, IL1B secr inh, HT1080 IDH1KD tx)
Cc1cccc(C)c1-n1nnnc1C(c1cccs1)N1CCN(C/C=C/c2ccccc2)CC1 (centres undefined)	DT40 TDP1 CPT inconclusive, HT1080NT lethal inconclusive, TDP1 cell noCPT inconclusive, HT1080 IDH1KD tx inconclusive
